Assay results as given in PubChem BioAssay.
Calls of active or inactive are those of the source.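 Rule for the calls: active = visually confirmed hit in the image check and inhibition above 20%; inconclusive = visually confirmed hit but inhibition not above 20%; inactive = no visual hit in the image check.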

Assay: endothelial E-selectin expression blockers – imaging, HUVEC, immunofluorescence, MLSMR starter and 10KST1 sets, primary screen (AID 487);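 for inhibition: signal is fraction of cell area covered by stained E-selectin grains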;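 for nuclei count: 100% = median nuclei count of all wells on the same plate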
Conditions: HUVEC TNFalpha-induced E-selectin immunofluorescence imaging, at 2 µM; inhibition: stronger effect = higher value; nuclei count: measured here: cell number, toxicity

**Q.** Which results are given for O=C(Cn1nc(Cc2ccncc2)c2ccccc2c1=O)N1CCN(C(=O)c2ccco2)CC1?
**A.** nuclei count: 112%; inhibition: -15.2% (inactive)

**Q.** Which nuclei count does the source give for O=C(CSc1nnnn1-c1ccc2c(c1)OCO2)NCc1cccs1 here?
**A.** 98.8%

**Q.** What about the inhibition of the same compound?
**A.** -66.6% (inactive)

**Q.** Which results are given for Cc1occc1-c1nnc(SCC(=O)c2ccc(F)cc2)n1Cc1ccco1?
**A.** nuclei count: 107%; inhibition: -42.8% (inactive)

**Q.** For CC(C)(C)NC(=O)C(c1ccco1)N(C(=O)Cn1nnc(-c2ccc(F)cc2)n1)c1ccccc1F (stereo not given), which nuclei count is on record?
**A.** 127%

**Q.** What about the inhibition of the same compound?
**A.** -96.2% (inactive)

**Q.** Which nuclei count does the source give for CCOC(=O)C(CC)Sc1nc2c(c(=O)[nH]c(=O)n2C)n1C/C=C(/C)Cl (stereo not given) here?
**A.** 106%

**Q.** And the inhibition?
**A.** 18.5% (inactive)

**Q.** For CCN1CCN(C(=O)Cn2ncc3ccsc3c2=O)CC1, which nuclei count is on record?
**A.** 120%

**Q.** And the inhibition?
**A.** -54.3% (inactive)

**Q.** Which results are given for Cc1cc(N2CCOCC2)nc2ccc(NC(=O)C3CCC(C)CC3)cc12 (stereo not given)?
**A.** nuclei count: 123%; inhibition: -132% (inactive)

**Q.** Which nuclei count does the source give for O=C(Nc1cccc(F)c1)C1C2C=CC3(CN(CCCN4CCOCC4)C(=O)C13)O2 (stereo not given) here?
**A.** 116%

**Q.** What about the inhibition of the same compound?
**A.** -75.2% (inactive)

**Q.** For C=CCn1c(=O)n(CCOC)c(=O)c2sc3ccccc3c21, which nuclei count is on record?
**A.** 102%

**Q.** And the inhibition?
**A.** -34% (inactive)

**Q.** For Cc1ccc(C(=O)CSc2n[nH]c(-c3ccco3)n2)cc1C, which nuclei count is on record?
**A.** 106%

**Q.** What about the inhibition of the same compound?
**A.** 11.3% (inactive)

**Q.** What does the source list for Cc1ccc(-c2cn3nc(C)c(C)nc3n2)cc1?
**A.** inhibition: -35.5% (inactive); nuclei count: 121%

**Q.** Which nuclei count does the source give for O=C(NCCO)c1cc2ccccc2cc1O here?
**A.** 109%

**Q.** What about the inhibition of the same compound?
**A.** -92.3% (inactive)

**Q.** Which results are given for CCOCCCNC(=O)CS(=O)(=O)Cc1nc(-c2cccc(OC)c2)oc1C?
**A.** nuclei count: 97.9%; inhibition: -6.1% (inactive)

**Q.** What does the source list for COc1ccccc1Cn1nnc2c(=O)[nH]c(C3CCN(C(=O)c4ccccc4Cl)CC3)nc21?
**A.** inhibition: -5.4% (inactive); nuclei count: 98%

**Q.** Which results are given for CCCCc1n[nH]c2c1C(=O)CC(C)(C)C2?
**A.** inhibition: -75.3% (inactive); nuclei count: 120%

**Q.** For Cc1ccc(NC(=O)c2ccco2)c(NC(=O)c2cccs2)c1, which nuclei count is on record?
**A.** 111%

**Q.** What about the inhibition of the same compound?
**A.** -119% (inactive)

**Q.** For COc1ccc(NC(=O)CN2CCCCC2)cc1, which inhibition is on record?
**A.** -23.4% (inactive)

**Q.** What about the nuclei count of the same compound?
**A.** 121%

**Q.** Which inhibition does the source give for CCCCP(=O)(CCCC)c1ccccc1C(=O)O here?
**A.** -21.2% (inactive)

**Q.** What about the nuclei count of the same compound?
**A.** 87.7%

**Q.** For c1ccc2c(c1)CNc1ccccc1C2, which inhibition is on record?
**A.** -30% (inactive)

**Q.** What about the nuclei count of the same compound?
**A.** 86.7%

**Q.** With Cc1ccc(NC2=NC3(CCCCC3)N=C(N)N2)c(C)c1 as the compound, how does the inhibition read?
**A.** -59.7% (inactive)

**Q.** What about the nuclei count of the same compound?
**A.** 99.3%

**Q.** For CCCOC(=O)c1ccc(-c2c(C)noc2-c2ccc(OC)cc2O)o1, which inhibition is on record?
**A.** 0.4% (inactive)

**Q.** What about the nuclei count of the same compound?
**A.** 87%

**Q.** For CCOC(=O)C1CCN(Cc2ccc(OC)c(C)c2OC)CC1, which inhibition is on record?
**A.** -41.2% (inactive)

**Q.** What about the nuclei count of the same compound?
**A.** 108%

**Q.** What does the source list for CC1CCCC(C)N1C(=O)CSc1nnc(-c2cccs2)o1 (stereo not given)?
**A.** nuclei count: 101%; inhibition: -9.9% (inactive)

**Q.** Which results are given for Cc1nc2ccccc2c2oc(C(=O)NCC3COc4ccccc4O3)cc12 (stereo not given)?
**A.** nuclei count: 99%; inhibition: 3.3% (inactive)

**Q.** With O=C(c1ccccc1-c1nc(-c2ccccc2)no1)N1CCCC1 as the compound, how does the nuclei count read?
**A.** 85.6%

**Q.** And the inhibition?
**A.** 51% (inactive)

**Q.** With COc1ccc(OC)c(C(C)NC=O)c1 (stereo not given) as the compound, how does the nuclei count read?
**A.** 108%

**Q.** What about the inhibition of the same compound?
**A.** -56.8% (inactive)

**Q.** Which results are given for CCSc1ccccc1C(=O)Nc1cccc(OC)c1?
**A.** nuclei count: 75%; inhibition: -1.4% (inactive)

**Q.** Which results are given for O=S(=O)(NCc1ccc(Cl)cc1)c1cnc[nH]1?
**A.** nuclei count: 129%; inhibition: -182% (inactive)

**Q.** For Cc1ccc2oc(=O)c3cnn(CC(=O)NCCC(C)C)c3c2c1, which inhibition is on record?
**A.** -31.4% (inactive)

**Q.** What about the nuclei count of the same compound?
**A.** 104%

**Q.** With CCOC(=O)N1CCN(S(=O)(=O)c2ccc(OCC)c(C)c2)CC1 as the compound, how does the inhibition read?
**A.** 8.2% (inactive)

**Q.** What about the nuclei count of the same compound?
**A.** 102%

**Q.** Which nuclei count does the source give for Cc1cc(C(F)(F)F)nn1Cc1ccc(C(=O)NCc2ccco2)o1 here?
**A.** 108%

**Q.** What about the inhibition of the same compound?
**A.** -36% (inactive)

**Q.** For CC(=O)c1c(C)oc2ccc(NS(=O)(=O)c3ccc(O)c(C(=O)O)c3)cc12, which inhibition is on record?
**A.** -5.6% (inactive)

**Q.** What about the nuclei count of the same compound?
**A.** 112%

**Q.** With Cc1ccc(S(=O)(=O)NC(=O)c2cc(C)n(CCCn3ccnc3)c2C)cc1 as the compound, how does the nuclei count read?
**A.** 108%

**Q.** What about the inhibition of the same compound?
**A.** -86.6% (inactive)

**Q.** For CC(C)(O)C1=NOC(c2ccccc2)C1 (stereo not given), which nuclei count is on record?
**A.** 99.1%

**Q.** What about the inhibition of the same compound?
**A.** -43.3% (inactive)

**Q.** Which inhibition does the source give for Cc1ccc(C(C(=O)NC2CCCCC2)N(C(=O)c2csnn2)C2CCCC2)o1 (stereo not given) here?
**A.** -68.9% (inactive)

**Q.** And the nuclei count?
**A.** 112%

**Q.** Which inhibition does the source give for COCCNC(=O)CC(NS(=O)(=O)c1ccc(NC(C)=O)cc1)C(C)C (stereo not given) here?
**A.** -122% (inactive)

**Q.** And the nuclei count?
**A.** 107%

**Q.** What does the source list for COc1ccccc1CN1CC(C(=O)NCc2cccnc2)CC1=O (stereo not given)?
**A.** nuclei count: 113%; inhibition: -0.1% (inactive)

**Q.** Which nuclei count does the source give for O=C(NC1=NCCS1)NC12CC3CC(CC(C3)C1)C2 here?
**A.** 101%

**Q.** And the inhibition?
**A.** -52.9% (inactive)

**Q.** What does the source list for CCc1nnc(NC(=O)C2CC(=O)N(Cc3ccco3)C2)s1 (stereo not given)?
**A.** nuclei count: 106%; inhibition: -0.2% (inactive)

**Q.** For Cc1ccc2c(c1)nnn2C1CCN(C(=O)NC23CC4CC(CC(C4)C2)C3)CC1, which inhibition is on record?
**A.** 19.9% (inactive)

**Q.** And the nuclei count?
**A.** 98.1%
